Screening data: PubChem, National Center for Advancing Translational Sciences (NCATS)
In the library only some 5.2% were active in any assay of this set; here they are far more common.
PLK1 PBD inh: qHTS for Inhibitors of PLK1-PDB (polo-like kinase 1 - polo-box domain): Primary Screen | Serine/threonine-protein kinase PLK1 (Homo sapiens), P53350 | Plk1 PBD binding of FITC phosphopeptide, fluorescence polarization | Potency, µM, for inactives: max response, negative = inhibition, actives largely listed as inhibitors | actives 2.8% (n = 360,000) | AID 720504, 2013; also: series mostly up to about 57 µM; nearly all actives have a fitted effect of over 65% in size
Sfp PPTase inh: qHTS Assay for Inhibitors of Bacillus subtilis Sfp phosphopantetheinyl transferase (PPTase). 4'-phosphopantetheinyl transferase ffp (Bacillus subtilis), Q9F4F7. Biochemical Sfp PPTase activity, qHTS. Potency, µM, inactives show largest response in the series, negative = inhibition, hits mostly inhibitors. actives 3.5% (n = 310,000). AID 1490, 2009;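 also: the enzyme is Sfp with the accession as filed and its product quenches rhodamine fluorescence; 0% = enzyme reaction without inhibitor and -100% = no enzyme wells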
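Compounds were incubated with enzyme (final 15 nM) for 15 min at room temperature before substrate addition started the reaction. Fluorescence at 525 nm excitation, 598 nm emission was recorded immediately and after 30 minutes.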
VDR inhibitor: Inhibitors of the vitamin D receptor (VDR): qHTS; Vitamin D3 receptor (Homo sapiens), P11473; VDR-SRC2-3 peptide fluorescence polarization, 2 h; Potency, µM, for the others: max response, negative = inhibition, usual class: inhibitors; actives 0.93% (n = 400,000); AID 504847, 2011
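Signal is fluorescence polarization, reporting how far test compounds block the interaction of VDR with the SRC2-3 coregulator peptide after a 2 h room-temperature incubation.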
IDH1 R132H inh: qHTS for Inhibitors of mutant isocitrate dehydrogenase 1 (IDH1): qHTS. Isocitrate dehydrogenase [NADP] cytoplasmic (Homo sapiens), O75874. IDH1-R132H enzyme, NADPH consumption, diaphorase/resazurin fluorescence. AID 602179, 2012. Potency, µM (doses to about 76.6 µM), inactives show at the highest dose activity change, negative = inhibition, most hits filed as inhibitors. actives 0.093% (n = 390,000); also: nearly all actives have a fitted effect of over 65% in size
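IDH1-R132H (0.5 ug/mL) preincubated 30 min with compound, then NADPH (0.016 mM) and alpha-KG (2 mM) added; 80 min at RT, pH 7.5. Remaining NADPH coupled via diaphorase/resazurin to fluorescence (540/590 nm); concentration-response curves normalized to no-enzyme control.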
TrxR1 substrate: qHTS Assay for Substrates of Mammalian Selenoprotein Thioredoxin Reductase 1 (TrxR1): qHTS; purified TrxR1 substrate turnover, NADPH consumption readout; Potency, µM (series often up to 114 µM), for the others: top-dose activity change, negative = substrate turnover; actives 0.01% (n = 390,000); AID 588456, 2011; also: nearly all actives have a fitted effect of over 50% in size
Target sequence (O89049 whole entry, looked up): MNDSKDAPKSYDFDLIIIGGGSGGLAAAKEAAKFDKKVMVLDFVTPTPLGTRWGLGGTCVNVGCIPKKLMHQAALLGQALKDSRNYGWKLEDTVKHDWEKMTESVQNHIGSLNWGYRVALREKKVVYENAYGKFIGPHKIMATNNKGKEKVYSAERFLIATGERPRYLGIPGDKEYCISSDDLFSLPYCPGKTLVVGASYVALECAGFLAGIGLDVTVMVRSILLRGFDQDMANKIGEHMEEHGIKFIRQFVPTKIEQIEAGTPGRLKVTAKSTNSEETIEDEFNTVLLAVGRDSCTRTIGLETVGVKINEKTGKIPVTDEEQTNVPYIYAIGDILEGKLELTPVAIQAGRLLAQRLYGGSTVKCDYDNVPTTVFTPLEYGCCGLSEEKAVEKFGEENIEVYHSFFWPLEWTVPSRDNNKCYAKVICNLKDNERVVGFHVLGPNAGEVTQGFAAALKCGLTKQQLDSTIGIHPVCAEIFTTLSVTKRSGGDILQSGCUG
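Rat TrxR1, dispensed at 90 nM, was prereduced with 400 uM NADPH (final) for 5 min at ~22 deg C, then incubated with compound 15 min before 400 uM selenite. A first-read NADPH fluorescence drop versus no-compound background flagged substrates.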
TrxR1 inh: qHTS Assay for Inhibitors of Mammalian Selenoprotein Thioredoxin Reductase 1 (TrxR1): qHTS | Thioredoxin reductase 1, cytoplasmic (Rattus norvegicus), O89049 | recombinant rTrxR1, NADPH fluorescence consumption, selenite substrate | Potency, µM (highest dose often 114 µM), without a hit: at the top dose activity change, negative = inhibition, usual class: inhibitors | actives 1% (n = 390,000) | AID 588453, 2011; also: nearly all actives have a fitted effect of over 65% in size
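Rat TrxR1 (90 nM in the dispensed reagent) was pre-reduced with 400 uM NADPH for 5 min at room temperature, then incubated with compound for 15 min. After 400 uM selenite was added, NADPH fluorescence (Ex 340/Em 450 nm) was followed for 8 min.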
Starred values were filed as active, the others as inactive; ? = inconclusive; · = no result shown; [ ] = another dose, or the depositor's remark. Calls follow the shape of the dose curve; as a rule, active = well fitted curve in the direction sought with a large enough effect; inconclusive = small, poorly fitted or top-dose-only effect, or another doubt; inactive = no such curve, though single readings can be large; an effect the other way counts as inactive or inconclusive. Unless noted, % is scaled to controls: 0 for no effect and ±100 for the full control effect; potency is read from the fitted curve at half-maximal effect.

SMILES	PLK1 PBD inh	Sfp PPTase inh	VDR inhibitor	IDH1 R132H inh	TrxR1 substrate	TrxR1 inh
COc1ccccc1N(CC(=O)NCc1ccco1)S(=O)(=O)c1ccc(C)cc1	27µM*	56µM*	-13%	-3%	-8%[0.0914 µM]	32µM*
COc1ccccc1CCNC(=O)C1CCC(=O)N(Cc2cccc(F)c2)C1 (stereo not drawn)	30µM*	12%	-19%	1%	-2%[57.1 µM]	34%[57.1 µM]
O=C(NC(=S)Nc1ccc(N2CCOCC2)cc1)c1cccc([N+](=O)[O-])c1	1%	-19%	-15%	-1%	-1%	?
O=C(O)CSc1nc2ccccc2o1	-2%	1%	6%	16%	0%	10%
CC(C)CCC(CCN1CCOCC1)c1ccc2c(c1)OCO2 (stereo not drawn)	1%	79µM*	-8%	4%	2%	3%
Cc1cccc(OCC(=O)Nc2nc(-c3ccncc3)cs2)c1	4%	·	-6%	-6%	-2%	18%
CC(C)(C)n1ncc2c(=O)n(Cc3ccc(SC(F)(F)F)cc3)cnc21	·	·	·	·	-14%	7%
CC1=C(C(=O)Nc2ccccc2)C(c2ccco2)NC(=O)N1 (stereo not drawn)	-4%	·	-2%	0%	-2%	-6%
COc1cccc(NC(=O)CSc2ncnc3c2oc2ccccc23)c1	0%	71µM*	0%	0%	5%	8%
CC(=O)N(CCC(c1ccccc1)c1ccco1)Cc1cccs1 (stereo not drawn)	-14%	15%	?	11%	-1%	25µM*
Nc1ccc2nc(CCc3ccccc3)[nH]c2c1	6%	?	-6%	-2%	5%	2%
CCN(CC(=O)Nc1ccccc1C(F)(F)F)C(=O)c1ccc(N2C(=O)CCC2=O)cc1	-10%	9%	-13%	4%	-3%	6%
N#CC1=C(SCC(=O)c2ccccc2)NC2=C(C(=O)CCC2)C1c1ccco1 (stereo not drawn)	?	32µM*	-12%	1%	6%	?
c1ccc(COc2ccccc2CNC23CC4CC(CC(C4)C2)C3)cc1	2%	56µM*	8%	-6%	6%	14%
O=C(Cc1ccc(Cl)cc1)Nc1cccc(S(=O)(=O)Nc2ccccc2F)c1	-12%	21%	-5%	-7%	-6%	-4%
COc1ccc2c(c1)c(=O)c(S(=O)(=O)c1ccc(Cl)cc1)cn2C	·	·	-7%	15%	3%	1%
O=C(Nc1ccc2nccnc2c1)N1CCCCCC1	·	·	7%	·	38%	-16%
Cc1ccc2nc(NC(=O)C3CCCN(S(=O)(=O)c4cnc[nH]4)C3)sc2c1 (stereo not drawn)	-25%	14%	-9%	1%	-10%	-5%
O=C(c1ccco1)N1CCN(C(c2ccc(F)cc2)c2nnnn2Cc2cccs2)CC1 (stereo not drawn)	0%	-18%	-15%	-1%	1%	-28%
Cc1ccc(S(=O)(=O)NN2C(=O)/C(=C/c3ccc(C(=O)O)cc3)SC2=S)cc1	-8%	1%	?	-1%	-10%[57.1 µM]	16%[57.1 µM]
N#CC(c1ccccn1)c1ncc(C(F)(F)F)cc1Cl (stereo not drawn)	-10%	1%	4%	-6%	-2%	1%
c1ccc(N2CCN(c3ccccc3)C2c2ccncc2)cc1	-1%	79µM*	23%	4%	6%[57.1 µM]	-4%
NCCCNCCCCNCCCNC(=O)CCc1ccc(O)cc1	·	-9%	4%	·	·	·
CCc1ccc(S(=O)(=O)c2cn(C)c3cc(N4CCCCC4C)c(F)cc3c2=O)cc1 (stereo not drawn)	·	·	16%	-9%	37%	25%
Fc1ccc([C@@H]2Nc3ccccc3[C@@H]3C=CC[C@@H]32)cc1	·	·	-11%	0%	2%	28µM*
SMILES	PLK1 PBD inh	Sfp PPTase inh	VDR inhibitor	IDH1 R132H inh	TrxR1 substrate	TrxR1 inh
CCOC(=O)C1=C(C)N=c2s/c(=C\c3ccc(OCC(=O)O)cc3)c(=O)n2C1c1ccc(OC(C)C)cc1 (stereo not drawn)	24µM*	-11%	50µM*	-8%	-15%	-13%
Cc1ccc(N(C(=O)CCl)C(C(=O)NC2CCCCC2)c2cccnc2)cc1C (stereo not drawn)	3%	-2%	-43%	-8%	-4%	10µM*
O=C(CCn1cnc2onc(-c3ccc(F)cc3)c2c1=O)N1CCN(c2ccccc2F)CC1	·	·	9%	-13%	-5%	18%
CCCc1cc(C(N)=O)c(NC(=O)c2cc(C)on2)s1	?	32µM*	-17%	5%	2%	0%
O=C(OCc1ccccc1F)c1ccc(-c2nnn(Cc3ccccc3)n2)cc1	·	·	-1%	·	-5%	24%
O=C(CC(Nc1ccccc1Cl)C(=O)OCC(=O)c1cccs1)c1ccccc1 (stereo not drawn)	1%	45µM*	-4%	-1%	14%	13µM*
CC(=O)Nc1ccc(SCC(Cc2ccccc2)N2CCN(CC(C)C)CCC2=O)cc1 (stereo not drawn)	·	-5%	-25%	·	-3%	1%
CCOC(=O)N1CCN([N+]([O-])=NOc2cc(O/N=[N+](\[O-])N(C)C)c([N+](=O)[O-])cc2[N+](=O)[O-])CC1	·	?	-20%	·	-17%	28µM*
CC(C)(C)C(=O)NC(=S)Nc1ccc(S(=O)(=O)Nc2nccs2)cc1	-17%	-8%	4%	-5%	1%[57.1 µM]	-22%[57.1 µM]
O=C(CCCOc1ccc(Cl)cc1Cl)n1nnc2ccccc21	8.4µM*	16%	71µM*	0%	-6%	-19%
CC1(C(=O)N2Cc3ccccc3C2)CCN1C(=O)Cc1ccccc1 (stereo not drawn)	-15%	·	·	·	·	·
Cc1cccc(OCCC(=O)OCC(=O)Nc2c(C)nn(-c3ccccc3)c2C)c1	-1%	·	-6%	2%	3%	6%
CCCCN1C(=O)/C(=C(/C#N)C(=O)N2CCCC2)c2ccccc21	-18%	-8%	45µM*	0%	-3%	20%
COc1ccc(NC(=O)CCNC(=O)C2CCN(S(=O)(=O)c3ccc(OC)cc3)CC2)cc1	-3%	12%	8%	-3%	3%	13%
CCC(=O)N(CCC(c1ccco1)c1ccccc1OC)Cc1cccs1 (stereo not drawn)	-16%	?	?	-16%	3%	35µM*
Cc1ccccc1S(=O)(=O)Nc1nc2ccccc2nc1Cl	-8%	6%	-5%	3%	4%[57.1 µM]	7%[57.1 µM]
O=C(/C=C\c1ccccc1)Nc1ccc(NC(=O)c2ccco2)cc1	3.4µM*	12%	20µM*	0%	1%[57.1 µM]	20%
O=C(N/N=C/c1ccc(Cl)cc1Cl)c1cccc(F)c1	-10%	20µM*	-6%	8%	6%	27%
